# Values without a mark were called inactive. Results filed as inconclusive are left out. Entries that show only a call come without a potency. The source made the active and inactive calls. Unless noted, the call rests on the fitted dose curve; in most records, active means well fitted curve in the direction sought with a large enough effect; inconclusive means small, poorly fitted or top-dose-only effect, or another doubt; inactive means no such curve, though single readings can be large; an effect the other way counts as inactive or inconclusive.
# What was measured:
# [1] = molecular target: Glucocorticoid receptor (Homo sapiens) (UniProt P04150); test: GR-EFC Redistribution (AID 451; calls by dose curve; further: potency means the concentration at half of the fitted maximal effect); conditions: CHO-K1 GR-EFC translocation, beta-gal luminescence, 2 h
# Sequence of Glucocorticoid receptor (Homo sapiens) (P04150 whole entry, looked up, the tested form may be a part): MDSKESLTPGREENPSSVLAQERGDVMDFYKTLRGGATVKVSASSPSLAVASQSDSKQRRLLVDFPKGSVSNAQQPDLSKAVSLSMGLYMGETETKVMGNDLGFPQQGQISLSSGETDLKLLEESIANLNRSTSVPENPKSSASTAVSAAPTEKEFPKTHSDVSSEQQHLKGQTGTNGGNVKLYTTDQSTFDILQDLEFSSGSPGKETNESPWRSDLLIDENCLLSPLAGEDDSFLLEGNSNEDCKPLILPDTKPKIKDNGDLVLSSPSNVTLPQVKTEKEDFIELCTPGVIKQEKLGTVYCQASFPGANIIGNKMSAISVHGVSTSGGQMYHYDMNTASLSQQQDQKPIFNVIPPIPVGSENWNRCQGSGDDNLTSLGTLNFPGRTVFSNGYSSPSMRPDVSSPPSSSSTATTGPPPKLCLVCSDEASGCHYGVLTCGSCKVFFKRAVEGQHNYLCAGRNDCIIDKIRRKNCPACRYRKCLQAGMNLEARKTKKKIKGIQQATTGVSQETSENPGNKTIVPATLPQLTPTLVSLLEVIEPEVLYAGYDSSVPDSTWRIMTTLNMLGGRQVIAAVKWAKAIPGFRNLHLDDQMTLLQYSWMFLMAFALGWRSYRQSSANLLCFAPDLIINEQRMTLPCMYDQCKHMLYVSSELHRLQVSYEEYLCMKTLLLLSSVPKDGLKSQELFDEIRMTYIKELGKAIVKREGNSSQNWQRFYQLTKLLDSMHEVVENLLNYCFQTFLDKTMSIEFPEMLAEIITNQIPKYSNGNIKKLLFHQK
# Procedure, shortened: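 Translocation of GR-ED fusion to nuclear EA restores b-gal, read by luminescence after 1 h room-temperature detection. Engineered CHO-K1 biosensor cells, 1,000/well, exposed 2 h at 37 C to titrations up to 46 uM final.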
# [2] = molecular target: Mitogen-activated protein kinase 10 (Mus musculus) (UniProt Q61831); test: JNK3 AlphaScreen Assay (AID 530; active means well fitted curve in either direction with a large enough effect, not every such curve was filed as active;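 further: kinase came from lysate of stimulated human HepG2 cells; signal reports phosphorylation of biotinylated GST-cJun 1-79 at Ser73 with 10 µM ATP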); conditions: JNK3 lysate, c-Jun phosphorylation; series mostly up to 57.1 µM
# Procedure, shortened: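 Room-temperature AlphaScreen kinase assay; pre-activated HepG2 lysate as JNK3 source, biotin-GST-cJun(1-79) substrate, 10 uM ATP, compound 15 min preincubation.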
# [3] = molecular target: DNA dC->dU-editing enzyme APOBEC-3G (Homo sapiens) (UniProt Q9HC16); test: qHTS for inhibitors of Vif-A3G interactions: Validation (AID 588379); conditions: Vif-A3G protein interaction assay; series mostly up to 46.1 µM
# Sequence of DNA dC->dU-editing enzyme APOBEC-3G (Homo sapiens) (Q9HC16 whole entry, looked up): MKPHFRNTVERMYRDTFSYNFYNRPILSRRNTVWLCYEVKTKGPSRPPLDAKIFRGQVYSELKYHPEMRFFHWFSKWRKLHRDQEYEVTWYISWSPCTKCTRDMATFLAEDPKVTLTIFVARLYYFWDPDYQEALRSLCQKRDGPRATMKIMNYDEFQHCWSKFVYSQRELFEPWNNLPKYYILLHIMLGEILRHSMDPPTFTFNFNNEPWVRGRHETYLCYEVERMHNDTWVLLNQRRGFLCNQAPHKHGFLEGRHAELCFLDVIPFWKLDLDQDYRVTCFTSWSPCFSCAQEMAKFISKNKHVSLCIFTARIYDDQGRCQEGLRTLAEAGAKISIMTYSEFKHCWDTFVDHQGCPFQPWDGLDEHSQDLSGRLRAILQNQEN
# Procedure, shortened: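 HeLa cells stably expressing Vif and A3G-eYFP, 700 cells/well, incubated overnight at 37 deg C, then exposed to compound overnight at 37 deg C. Inhibition of Vif-mediated degradation read as increased yellow fluorescence (Ex 488/Em 500-530) by laser-scanning cytometry.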
# [4] = tested on: Zika virus NS2B-NS3 protease; test: Primary screen GU AMC qHTS for Zika virus inhibitors (AID 1347154); conditions: Zika NS2B-NS3 unlinked protease, AMC fluorogenic substrate; series mostly up to 54.1 µM; further: nearly all actives have a fitted effect of over 70% in size
# Procedure, shortened: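 Fluorogenic AMC-substrate cleavage by noncovalent NS2B-NS3 protease complex (25 nM, pH 8.0 Tris buffer with Tween 20) followed for 15 minutes at room temperature (~20% conversion). Percent inhibition from ex340/em450 signal change, fitted by 4-parameter Hill equation.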
# [5] = Primary qHTS for small molecule stabilizers of the endoplasmic reticulum resident proteome: Secreted ER Calcium Modulated Protein (SERCaMP) assay (AID 1508630); conditions: SH-SY5Y GLuc-SERCaMP (Gaussia luciferase released on ER calcium loss) secretion, thapsigargin, luminescence; series mostly up to 38.4 µM
# Procedure, shortened: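 GLuc-SERCaMP-expressing SH-SY5Y cells, pretreated 16 h with compound, are challenged with thapsigargin to empty ER calcium stores; after 4 h, coelenterazine is added directly to the medium and luminescence is imaged.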
# [6] = molecular target: Cytochrome P450 3A4 (Homo sapiens) (UniProt P08684); test: qHTS Assay for Inhibitors and Substrates of Cytochrome P450 3A4 (AID 884); conditions: recombinant CYP3A4, Luciferin-PPXE luminescence; series mostly up to 57.1 µM; further: nearly all actives have a fitted effect of over 50% in size; further: potency means the concentration at half of the fitted maximal effect
# Sequence of Cytochrome P450 3A4 (Homo sapiens) (P08684 whole entry, looked up): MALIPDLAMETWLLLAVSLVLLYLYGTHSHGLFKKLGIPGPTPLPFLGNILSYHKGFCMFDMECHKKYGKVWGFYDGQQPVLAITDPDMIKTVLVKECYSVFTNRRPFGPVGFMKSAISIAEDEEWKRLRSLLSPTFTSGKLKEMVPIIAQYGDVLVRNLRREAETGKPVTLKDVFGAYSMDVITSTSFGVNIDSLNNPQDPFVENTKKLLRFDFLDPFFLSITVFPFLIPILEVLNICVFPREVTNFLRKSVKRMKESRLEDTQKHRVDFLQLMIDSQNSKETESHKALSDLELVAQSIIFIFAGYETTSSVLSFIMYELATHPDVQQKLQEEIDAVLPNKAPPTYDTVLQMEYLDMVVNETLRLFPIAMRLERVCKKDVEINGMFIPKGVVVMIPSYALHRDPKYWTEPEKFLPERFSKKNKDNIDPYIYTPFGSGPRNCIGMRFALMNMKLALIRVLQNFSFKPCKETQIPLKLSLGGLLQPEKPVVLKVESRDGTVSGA
# Procedure, shortened: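 20 nM human CYP3A4 with 25 uM Luciferin-PPXE (at KM) in 200 mM KPO4, preincubated 10 min with compound; NADPH regeneration started a 60 min RT reaction. Luciferin detected by luminescence, normalized to 57 uM ketoconazole as full inhibition.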
# [7] = molecular target: Ubiquitin carboxyl-terminal hydrolase 1 (Homo sapiens) (UniProt O94782); test: Inhibitors of USP1/UAF1: Pilot qHTS (AID 504865); conditions: purified USP1/UAF1, Ub-rhodamine cleavage fluorescence; series mostly up to 114 µM;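 further: rhodamine fluorescence freed from ubiquitin-rhodamine substrate followed over time; top concentration of the series differs between compounds; nearly all actives have a fitted effect of over 35% in size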
# Sequence of Ubiquitin carboxyl-terminal hydrolase 1 (Homo sapiens) (O94782 whole entry, looked up): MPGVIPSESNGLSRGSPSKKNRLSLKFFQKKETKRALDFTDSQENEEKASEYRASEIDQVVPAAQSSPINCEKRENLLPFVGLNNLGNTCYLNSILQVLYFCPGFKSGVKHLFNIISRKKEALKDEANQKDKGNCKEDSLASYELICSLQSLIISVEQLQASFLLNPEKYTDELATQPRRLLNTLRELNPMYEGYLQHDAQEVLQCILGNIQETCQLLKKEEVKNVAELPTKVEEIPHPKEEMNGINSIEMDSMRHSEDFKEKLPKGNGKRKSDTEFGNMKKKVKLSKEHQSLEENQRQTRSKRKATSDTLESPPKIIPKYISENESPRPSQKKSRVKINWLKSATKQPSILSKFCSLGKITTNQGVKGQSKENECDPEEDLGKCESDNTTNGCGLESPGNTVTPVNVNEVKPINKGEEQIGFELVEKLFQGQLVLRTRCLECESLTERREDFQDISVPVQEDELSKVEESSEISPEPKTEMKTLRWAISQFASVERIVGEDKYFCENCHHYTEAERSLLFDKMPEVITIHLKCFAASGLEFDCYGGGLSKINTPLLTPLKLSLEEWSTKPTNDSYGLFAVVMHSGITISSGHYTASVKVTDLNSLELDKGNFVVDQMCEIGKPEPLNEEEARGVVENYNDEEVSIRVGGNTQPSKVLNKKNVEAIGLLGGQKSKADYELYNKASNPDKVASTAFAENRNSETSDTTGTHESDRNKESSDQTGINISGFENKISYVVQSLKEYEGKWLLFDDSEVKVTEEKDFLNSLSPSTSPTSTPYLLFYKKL
# Procedure, shortened: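 USP1/UAF1 complex (1nM) preincubated with compound 15 min at room temperature, then Ub-Rho substrate (150nM final) added. Fluorescence read kinetically at 480/540 nm, 6 reads every 60 seconds. Buffer: 50mM HEPES pH 7.8, 0.5mM EDTA, 0.1 mg/ml BSA, 1mM TCEP, 0.01% Tween-20.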
# [8] = molecular target: Cytochrome P450 3A4 (Homo sapiens) (UniProt P08684); test: qHTS Assay for Activators of Cytochrome P450 3A4 (AID 885); conditions: recombinant CYP3A4, Luciferin-PPXE luminescence, 60 min; series mostly up to 57.1 µM; further: nearly all actives have a fitted effect of over 65% in size
# Procedure, shortened: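 Steps: enzyme/substrate mix dispensed; compound added, 10 min RT; NADPH regeneration solution added, 60 min RT; luciferin detection buffer stops reaction; 20 min later luminescence measured.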
# [9] = molecular target: Cytochrome P450 2C19 (Homo sapiens) (UniProt P33261); test: qHTS Assay for Inhibitors and Substrates of Cytochrome P450 2C19 (AID 899); conditions: recombinant CYP2C19, luciferin-H EGE luminescence; series mostly up to 57.1 µM; further: potency means the concentration at half of the fitted maximal effect; nearly all actives have a fitted effect of over 60% in size
# Sequence of Cytochrome P450 2C19 (Homo sapiens) (P33261 whole entry, looked up): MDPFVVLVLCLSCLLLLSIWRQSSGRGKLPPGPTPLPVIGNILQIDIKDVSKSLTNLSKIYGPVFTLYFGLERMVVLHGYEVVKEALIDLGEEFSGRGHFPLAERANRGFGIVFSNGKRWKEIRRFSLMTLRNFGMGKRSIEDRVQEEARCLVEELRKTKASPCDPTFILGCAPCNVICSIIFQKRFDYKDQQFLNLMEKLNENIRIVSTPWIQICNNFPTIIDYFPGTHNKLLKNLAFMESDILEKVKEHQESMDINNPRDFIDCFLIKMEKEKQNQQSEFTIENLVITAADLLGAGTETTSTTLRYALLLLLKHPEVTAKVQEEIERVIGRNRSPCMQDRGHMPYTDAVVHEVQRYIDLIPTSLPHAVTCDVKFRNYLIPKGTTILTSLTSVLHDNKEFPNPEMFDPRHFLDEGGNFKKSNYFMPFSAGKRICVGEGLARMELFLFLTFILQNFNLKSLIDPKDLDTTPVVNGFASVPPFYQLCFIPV
# Procedure, shortened: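 Reactions contain 5nM enzyme, 10uM Luciferin-H EGE (KM) and 50mM KPO4; compound preincubates 10 min at 37C, NADPH regeneration starts turnover for 60 min. Luminescence after detection reagent gives activity.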
# [10] = molecular target: Glucocorticoid receptor (Homo sapiens) (UniProt P04150); test: GR-GFP Redistribution (AID 450;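 active means compounds whose dose series gives a full or clear partial fitted curve of increased nuclear translocation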; further: potency means the concentration at half of the fitted maximal effect); conditions: U2OS GR-GFP nuclear translocation, laser cytometry, 2 h
# [11] = molecular target: 3',5'-cyclic-AMP phosphodiesterase 4B (Homo sapiens) (UniProt Q07343); test: qHTS Assay for Inhibitors of PDE-IV (AID 607; active means well fitted activation curve with a large enough effect in the main read-out, with a control signal flat, not every such curve was filed as active); conditions: HEK293 ACTOne CNG channel cells, membrane potential fluorescence; series mostly up to 22.9 µM
# Sequence of 3',5'-cyclic-AMP phosphodiesterase 4B (Homo sapiens) (Q07343 whole entry, looked up): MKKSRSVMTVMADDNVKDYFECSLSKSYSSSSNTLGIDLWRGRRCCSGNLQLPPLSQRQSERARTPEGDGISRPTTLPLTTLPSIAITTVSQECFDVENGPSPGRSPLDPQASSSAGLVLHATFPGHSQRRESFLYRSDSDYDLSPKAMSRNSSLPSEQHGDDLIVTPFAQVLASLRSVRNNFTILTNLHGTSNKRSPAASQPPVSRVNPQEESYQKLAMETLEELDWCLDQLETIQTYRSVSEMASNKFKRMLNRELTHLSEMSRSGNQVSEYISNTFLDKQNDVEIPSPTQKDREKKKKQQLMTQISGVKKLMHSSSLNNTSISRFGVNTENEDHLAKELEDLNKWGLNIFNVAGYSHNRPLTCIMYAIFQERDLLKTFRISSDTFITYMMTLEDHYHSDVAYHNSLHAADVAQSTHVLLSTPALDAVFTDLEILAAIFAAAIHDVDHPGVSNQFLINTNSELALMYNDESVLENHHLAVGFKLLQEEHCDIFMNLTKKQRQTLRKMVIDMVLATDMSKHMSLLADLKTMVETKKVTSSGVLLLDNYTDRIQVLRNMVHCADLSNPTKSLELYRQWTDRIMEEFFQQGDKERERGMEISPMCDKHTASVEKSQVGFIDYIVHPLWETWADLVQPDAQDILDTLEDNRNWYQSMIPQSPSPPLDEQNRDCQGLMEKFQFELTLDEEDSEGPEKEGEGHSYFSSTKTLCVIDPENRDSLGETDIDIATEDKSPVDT
# Procedure, shortened: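 The readout is membrane depolarisation from a cAMP-sensing CNG channel, detected with a potential dye at ex 535/em 590. Cells were HEK293-derived (endogenous PDE-IV) at 1000 cells/well, titrated up to 22.9 uM final.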
# [12] = molecular target: Cytochrome P450 2C9 (Homo sapiens) (UniProt P11712); test: qHTS Assay for Inhibitors and Substrates of Cytochrome P450 2C9 (AID 883); conditions: recombinant CYP2C9, luciferin-H luminescence, 60 min; series mostly up to 57.1 µM; further: nearly all actives have a fitted effect of over 60% in size; further: potency means the concentration at half of the fitted maximal effect
# Sequence of Cytochrome P450 2C9 (Homo sapiens) (P11712 whole entry, looked up): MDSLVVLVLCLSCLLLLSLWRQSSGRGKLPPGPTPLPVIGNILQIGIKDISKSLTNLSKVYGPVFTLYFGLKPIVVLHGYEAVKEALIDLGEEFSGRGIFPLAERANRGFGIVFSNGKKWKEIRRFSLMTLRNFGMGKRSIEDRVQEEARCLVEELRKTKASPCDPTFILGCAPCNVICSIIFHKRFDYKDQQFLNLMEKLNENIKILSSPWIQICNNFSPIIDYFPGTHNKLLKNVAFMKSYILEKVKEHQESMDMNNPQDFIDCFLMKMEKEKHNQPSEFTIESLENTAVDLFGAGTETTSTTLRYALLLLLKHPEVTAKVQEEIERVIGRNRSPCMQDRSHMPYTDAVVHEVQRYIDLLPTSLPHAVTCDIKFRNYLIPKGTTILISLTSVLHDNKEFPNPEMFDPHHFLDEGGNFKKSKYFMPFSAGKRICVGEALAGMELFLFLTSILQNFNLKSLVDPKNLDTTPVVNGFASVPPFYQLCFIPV
# Procedure, shortened: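 Turnover of Luciferin-H (100uM, KM) by 10nM human CYP2C9 was measured over 60 min at 37C with NADPH regeneration; inhibitors and some substrates reduce luminescence. Data normalized to sulphaphenazole 57uM.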
# [13] = molecular target: Guanine nucleotide-binding protein G(i) subunit alpha-1 (Homo sapiens) (UniProt P63096); test: qHTS Assay for Inhibitors of RGS12 GoLoco Motif Activity (Green Fluorophore) (AID 879); conditions: Galphai1/FITC-RGS12 GoLoco peptide, fluorescence polarization; series mostly up to 57.1 µM;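 further: negative values mean loss of peptide binding seen as reduced polarization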
# Sequence of Guanine nucleotide-binding protein G(i) subunit alpha-1 (Homo sapiens) (P63096 whole entry, looked up): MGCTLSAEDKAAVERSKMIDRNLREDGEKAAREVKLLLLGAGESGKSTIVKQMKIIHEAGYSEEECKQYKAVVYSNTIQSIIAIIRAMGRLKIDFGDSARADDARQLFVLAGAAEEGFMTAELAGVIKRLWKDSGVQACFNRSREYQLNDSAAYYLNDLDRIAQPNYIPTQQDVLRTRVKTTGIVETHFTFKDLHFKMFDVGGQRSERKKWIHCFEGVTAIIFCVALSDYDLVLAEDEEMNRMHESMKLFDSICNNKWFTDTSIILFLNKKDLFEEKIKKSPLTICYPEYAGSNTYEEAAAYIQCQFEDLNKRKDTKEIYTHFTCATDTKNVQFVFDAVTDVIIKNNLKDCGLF
# Procedure, shortened: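 Fluorescence polarization assay: 50 nM Gαi1 with 10 nM FITC-labeled RGS12 GoLoco peptide in 10 mM Tris pH 7.5, 150 mM NaCl, 0.1 mM GDP, 0.05% NP40, 10 min at room temperature with compound.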
# [14] = molecular target: Pyruvate kinase PKM (Homo sapiens) (UniProt P14618); test: qHTS Assay for Activators of Human Muscle Pyruvate Kinase (AID 954; active means well fitted curve in the direction sought with a large enough effect, not every such curve was filed as active); conditions: purified human muscle pyruvate kinase, luciferase-coupled luminescence, 1 h; series mostly up to 57.5 µM
# Procedure, shortened: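 Reaction: 0.1 nM purified PKM2 with 0.5 mM phosphoenolpyruvate and 0.1 mM ADP, room temperature, 1 h. Readout: luciferase-based ATP luminescence after stop reagent. Activators judged against a 0.3 nM enzyme column.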
# [15] = molecular target: alpha-glucosidase (Oryza sativa, rice) (UniProt Q653V4); test: Counterscreen for Glucocerebrosidase Inhibitors: qHTS Assay for Rice alpha-Glucosidase at pH 5.0 (AID 997); conditions: rice alpha-glucosidase enzyme activity; series mostly up to 76.9 µM
# Procedure, shortened: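 Rice alpha-glucosidase (4 nM final) with 400 uM 4-methylumbelliferyl-alpha-D-glucopyranoside in citrate buffer pH 5.0, 20 min at room temperature, stopped at pH 10; fluorescence 365/440 nm, compounds 0.7 nM–77 uM, AC50 from Hill fits.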
structure (smiles),measurement,setting,value
NCCCCCCNS(=O)(=O)c1ccc2c(Cl)cccc2c1,Potency,[1],> 46 µM
same,Potency,[2],inactive
same,Potency,[3],inactive
same,Potency,[4],inactive
same,Potency,[5],inactive
CC1OC(OC2C(CO)OC(OC3C(CO)OC(O)C(O)C3O)C(O)C2O)C(O)C(O)C1NC1C=C(CO)C(O)C(O)C1O (stereo not drawn),Potency,[6],inactive
same,Potency,[7],inactive
same,Potency,[4],inactive
same,Potency,[5],inactive
CN1CCc2cc3c(cc2[C@@H]1[C@@H]1C(=O)Oc2c1ccc1c2OCO1)OCO3,Potency,[1],> 46 µM
same,Potency,[2],inactive
same,Potency,[6],1.26 µM (active)
same,Potency,[8],inactive
same,Potency,[9],0.02 µM (active)
same,Potency,[3],inactive
same,Potency,[4],inactive
same,Potency,[5],inactive
CNC(=O)[C@H]1O[C@H](n2cnc3c(NCc4cccc(I)c4)nc(Cl)nc32)[C@@H](O)[C@@H]1O,Potency,[10],> 46 µM
same,Potency,[1],> 46 µM
same,Potency,[11],inactive
same,Potency,[3],inactive
same,Potency,[4],inactive
same,Potency,[5],inactive
O=C1C=CC(=O)C2=C1C1c3ccccc3C2c2ccccc21,Potency,[6],39.8 µM (active)
same,Potency,[8],inactive
same,Potency,[4],inactive
same,Potency,[5],inactive
NC1=NCCCC1,Potency,[1],> 46 µM
same,Potency,[2],inactive
same,Potency,[11],inactive
same,Potency,[7],inactive
same,Potency,[3],inactive
same,Potency,[4],inactive
same,Potency,[5],inactive
CNC(=O)[C@H]1O[C@H](n2cnc3c(NCc4cccc(I)c4)ncnc32)[C@@H](O)[C@@H]1O,Potency,[1],> 46 µM
same,Potency,[2],inactive
same,Potency,[8],inactive
same,Potency,[7],inactive
same,Potency,[3],inactive
same,Potency,[4],inactive
same,Potency,[5],inactive
CC(=O)[C@H]1CC[C@H]2C3CC=C4C[C@@H](O)CC[C@]4(C)C3CC[C@]12C (stereo partly drawn),Potency,[7],inactive
same,Potency,[4],inactive
same,Potency,[5],inactive
COc1ccc(C(OCCN2CCC[C@@H](C(=O)O)C2)(c2ccc(OC)cc2)c2ccc(OC)cc2)cc1,Potency,[10],> 46 µM
same,Potency,[2],inactive
same,Potency,[8],inactive
same,Potency,[3],inactive
same,Potency,[4],inactive
same,Potency,[5],inactive
CN1c2cc3c(cc2N=C(c2ccc(C(=O)O)cc2)c2ccccc21)C(C)(C)CCC3(C)C,Potency,[6],inactive
same,Potency,[4],inactive
same,Potency,[5],inactive
CCS(=O)(=O)N1CCC[C@H]2CN3CCc4cc(OC)ccc4[C@@H]3C[C@@H]21,Potency,[10],> 46 µM
same,Potency,[2],inactive
same,Potency,[12],inactive
same,Potency,[6],5.01 µM (active)
same,Potency,[8],inactive
same,Potency,[7],inactive
same,Potency,[3],inactive
same,Potency,[4],inactive
same,Potency,[5],inactive
Cc1c(C(=O)NN2CCOCC2)nn(-c2ccc(Cl)cc2Cl)c1-c1ccc(I)cc1,Potency,[10],> 46 µM
same,Potency,[1],> 46 µM
same,Potency,[2],inactive
same,Potency,[11],inactive
same,Potency,[12],6.31 µM (active)
same,Potency,[9],7.94 µM (active)
same,Potency,[3],inactive
same,Potency,[4],inactive
same,Potency,[5],inactive
COc1ccccc1N1CCN(CCn2c(=O)[nH]c3c([nH]c4ccccc43)c2=O)CC1,Potency,[10],> 46 µM
same,Potency,[1],> 46 µM
same,Potency,[2],inactive
same,Potency,[11],inactive
same,Potency,[8],inactive
same,Potency,[3],inactive
same,Potency,[4],inactive
same,Potency,[5],inactive
C[C@H](CCC(=O)O)[C@H]1CCC2C3CC[C@@H]4C[C@H](O)CC[C@]4(C)C3CC[C@@]21C (stereo partly drawn),Potency,[4],inactive
same,Potency,[5],inactive
C=CCN1CCN(c2nc3ccccc3nc2C#N)CC1,Potency,[10],> 46 µM
same,Potency,[1],> 46 µM
same,Potency,[11],inactive
same,Potency,[8],inactive
same,Potency,[3],inactive
same,Potency,[4],inactive
same,Potency,[5],inactive
CC#C[C@]1(O)CC[C@H]2[C@@H]3CCC4=CC(=O)CCC4=C3[C@H](c3ccc(N(C)C)cc3)C[C@@]21C,Potency,[11],inactive
same,outcome,[13],inactive
same,Potency,[9],7.94 µM (active)
same,outcome,[14],inactive
same,outcome,[15],inactive
same,Potency,[3],inactive
same,Potency,[4],inactive
same,Potency,[5],inactive
N[C@@H](C(=O)O)c1cc(O)ccc1Cl,Potency,[10],> 46 µM
same,Potency,[1],> 46 µM
same,Potency,[2],inactive
same,Potency,[11],inactive
same,Potency,[8],inactive
same,Potency,[3],inactive
same,Potency,[4],inactive
same,Potency,[5],inactive
COc1cc([C@@H]2c3cc4c(cc3[C@@H](O[C@@H]3O[C@H]5CO[C@@H](C)O[C@@H]5[C@@H](O)[C@H]3O)[C@@H]3COC(=O)[C@@H]23)OCO4)cc(OC)c1O,Potency,[2],inactive
same,Potency,[11],inactive
same,Potency,[3],inactive
same,Potency,[4],inactive
same,Potency,[5],inactive
O=C(NC1CCN(Cc2ccccc2)CC1)c1ccc(I)cc1,Potency,[10],> 46 µM
same,Potency,[2],inactive
same,Potency,[11],inactive
same,Potency,[6],inactive
same,Potency,[7],inactive
same,Potency,[3],inactive
same,Potency,[4],inactive
same,Potency,[5],inactive
c1cc2c(cc1C1CCCCC1)c1c3n2CCN[C@H]3CCC1,Potency,[10],> 46 µM
same,Potency,[1],> 46 µM
same,Potency,[2],inactive
same,Potency,[8],inactive
same,Potency,[3],inactive
same,Potency,[4],inactive
same,Potency,[5],inactive
Cc1cc(C)c(S(=O)(=O)Nc2cccc(C(F)(F)F)c2)c(C)c1,Potency,[10],> 46 µM
same,Potency,[2],inactive
same,Potency,[8],inactive
same,Potency,[9],3.16 µM (active)
same,Potency,[3],inactive
same,Potency,[4],inactive
same,Potency,[5],inactive
COc1cc2c(cc1OC)C(c1ccc(N)cc1)=NNC(=O)C2,Potency,[1],> 46 µM
same,Potency,[2],inactive
same,Potency,[11],inactive
same,Potency,[8],inactive
same,Potency,[3],inactive
same,Potency,[4],inactive
same,Potency,[5],inactive
NCCCCCCCCCCNS(=O)(=O)c1cccc2c(Cl)cccc12,Potency,[10],> 46 µM
same,Potency,[1],> 46 µM
same,Potency,[2],inactive
same,Potency,[12],0.0501 µM (active)
same,Potency,[6],2.51 µM (active)
same,Potency,[8],inactive
same,Potency,[9],0.0794 µM (active)
same,Potency,[3],inactive
same,Potency,[4],inactive
same,Potency,[5],inactive

# Source: PubChem BioAssay (NCATS)
